From PubChem BioAssay
DT40 TDP1 CPT = growth inhibition of DT40 Tdp1-/-;hTDP1 cells with camptothecin (screen for TDP1 inhibitors); chicken DT40 Tdp1-/-;hTDP1 cells + 20 nM CPT, ATP luminescence, 48 h; Potency, µM (top dose mostly 46.2 µM), inactives show at the top dose activity change, negative = growth inhibition, hits mostly inhibitors; 12% of 420,000 active; note: potency is the fitted concentration of half-maximal effect; nearly all actives have a fitted effect of over 55% in size
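Cell growth measured by CellTiter-Glo luminescence after a minimum 48 h, 37 C compound exposure with 20 nM CPT in Tdp1-knockout DT40 cells stably expressing hTDP1, seeded 400/well; qHTS titration format.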
ELG1 repair inh = inhibitors of ELG1-dependent DNA repair in HEK293T cells; Potency, µM (top dose mostly 46.1 µM), for the others: at the top dose activity change, negative = inhibition, actives largely listed as inhibitors; 2.3% of 330,000 active; HEK293T ELG1-luciferase reporter, luminescence, 16 h; DNA damage induced by 5-fluorouridine; note: potency is the fitted concentration of half-maximal effect; nearly all actives have a fitted effect of over 55% in size
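Luminescence from the luciferase reporter, measured 30 min after ONE-Glo reagent at room temperature, was the read-out. Beforehand, 2,000 cells per well were exposed for 16 hr at 37 °C to 5-fluorouridine together with compound or vehicle.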
IL1B secr inh = blocks inflammasome-driven IL-1 beta release; THP-1 LPS/ATP IL-1B secretion, AlphaLISA, 16 h; hits give low values; activity change, % at 57.5 µM; 4.7% of 360,000 active; AID 743279; in the data active = activity change below about -50%; inconclusive = mostly about -30% to -49%
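Secreted IL-1B measured by AlphaLISA bead assay after 16 h compound exposure of THP-1 cells; compounds (final up to 57.5 uM) added 1 h before LPS (250 ng/mL) and ATP (1.25 mM) stimulation; lower signal means less secretion.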
TDP1 cell noCPT = qHTS for Inhibitors of human tyrosyl-DNA phosphodiesterase 1 (TDP1): qHTS in cells in absence of CPT. 15% of 420,000 active. DT40 Tdp1-/- hTDP1 cells, no CPT, ATP luminescence, 48 h. Potency, µM (doses to about 46.2 µM), for inactives: top-dose activity change, negative = growth inhibition, most hits filed as inhibitors; note: potency is the fitted concentration of half-maximal effect; nearly all actives have a fitted effect of over 55% in size
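A cellular qHTS used chicken DT40 cells lacking endogenous Tdp1 but carrying stably transfected human TDP1. Compounds were applied without camptothecin, and cell growth kinetics were judged by ATP-dependent luminescence after ≥48 hr.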
HT1080 IDH1KD tx = toxicity to HT-1080 IDH1 knockdown cells (counter line); HT-1080 IDH1 knockdown viability, ATP luminescence, 48 h; Potency, µM (doses to about 46.1 µM), inactives show top-dose activity, negative = toxicity, hits mostly cytotoxic; 2% of 360,000 active; AID 686971;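 note: potency is the fitted concentration of half-maximal effect; 0% = DMSO wells and -100% = cell-free medium wells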
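% activity derives from luminescence (CellTiter-Glo), normalised to DMSO and no-cell wells. HT-1080-IDH1KD cells, 750/well, had 48 h compound exposure at 37 °C.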
HT1080NT lethal = kills 2HG-producing HT-1080-NT fibrosarcoma cells | AID 686970 | 1.6% of 360,000 active | Potency, µM (top dose mostly 46.1 µM), for inactives: top-dose activity, negative = less viability, hits mostly cytotoxic | HT-1080-NT fibrosarcoma viability, CellTiter-Glo ATP luminescence, 48 h;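 note: NT is the 2HG producing partner of a matched IDH1 knockdown line; potency is the fitted concentration of half-maximal effect; 0% = DMSO-treated cells and -100% = media-only wells without cells; nearly all actives have a fitted effect of over 55% in size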
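Viability of the 2HG-overproducing fibrosarcoma line after 48 hours of compound exposure at 37 degrees C was determined by luminescence with CellTiter-Glo, and concentration-effect curves were then fitted and categorized.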
* marks the source's active call; other numbers are inactive results; ? = inconclusive; · = no result given. Rows were chosen to be rich in hits. Some 19% of all compounds tested hit in one or more screens of this group. Unless noted, calls come from the whole dose curve; as a rule, active = well fitted curve in the direction sought with a large enough effect; inconclusive = small, poorly fitted or top-dose-only effect, or another doubt; inactive = no such curve, though single readings can be large; an effect the other way counts as inactive or inconclusive. Unless noted, % is set by controls: 0 for no effect and ±100 for the full control effect.

SMILES	DT40 TDP1 CPT	ELG1 repair inh	IL1B secr inh	TDP1 cell noCPT	HT1080 IDH1KD tx	HT1080NT lethal
CC(C)(C)c1ccc(-c2csc(NNC3=NCCCCC3)n2)cc1	?	-1.7%	-61.4*	-89.7%	?	-1.7%
COc1cc(/C=N\NC(=O)Cn2nnc3ccccc32)cc(OC)c1OC	-29.8%	?	-3.8	-4.9%	0.8%	-2.4%
Cc1cc(C)c(-n2c(C)cc(/C=C3/NC(=O)NC3=O)c2C)c(C)c1	?	5.1%	62.2	14.6µM*	?	?
COCCCn1c(SCC(=O)N2CCOCC2)nc2ccccc2c1=O	-16.8%	18.7%	-1.8	-18.4%	1.6%	13.0%
CCOC(=O)c1c(-c2ccccc2)csc1NC(=O)c1cc2ccccc2oc1=O	?	7.7%	-3.0	16.4µM*	3.9%	12.5%
COc1ccccc1-c1cc(C(F)(F)F)nc(S(=O)(=O)CCCC(=O)NC(C)C)n1	2.31µM*	?	-97.5*	3.26µM*	5.8µM*	5.8µM*
NC(=O)C1CCCN(S(=O)(=O)c2ccccc2)C1 (stereo not given)	3.5%	-2.9%	15.8	-15.8%	4.3%	15.4%
CCCCn1c(SCc2nc3ccccc3s2)nc2cc(S(N)(=O)=O)ccc21	16.4µM*	18.4µM*	?	16.4µM*	?	?
CC(CC(=O)Nc1nnc(CC(C)(C)C)s1)c1ccccc1 (stereo not given)	?	-3.7%	32.3	?	3.4%	9.5%
CCOc1ccccc1N1CC(C(=O)N2CCc3ccccc3C2)CC1=O (stereo not given)	16.4µM*	-6.0%	35.9	14.6µM*	0.5%	-0.2%
COC(=O)CCCCCN1C(=O)NC(C2CC2)C(C(=O)OCc2ccccc2)=C1C (stereo not given)	16.4µM*	·	19.5	13µM*	-2.6%	-0.2%
CC(C)c1ccc(-c2nnc3n(CCc4ccccc4)c(=O)c4ccccc4n23)cc1	?	·	·	18.4µM*	·	·
CCCCOCCCNC(=O)C[C@@H]1C[C@@]2(C(=O)OCC)CCC=C2N(Cc2cccc3ccccc23)C1=O	20.6µM*	·	-67.4*	18.4µM*	?	?
CN(CC(=O)Nc1ccc(C(N)=O)cc1)CC(=O)Nc1ccccc1Cl	0.9%	0.8%	0.0	12.5%	-4.2%	-4.5%
CCOc1ccc(CNC(=O)c2cnc3sc(N4CCC(C)CC4)nn3c2=O)cc1OC	?	·	·	0.5%	·	·
Cc1cccc(C)c1-c1ccc(CN2C(CC(C)C)C(=O)N(Cc3cn(CCO)nn3)CCS2(=O)=O)cc1 (stereo not given)	?	·	-56.7*	?	-19.5%	-10.9%
Cn1c(=O)[nH]c(=O)c2c1nc(Br)n2CCCc1ccccc1	·	-12.6%	·	·	·	·
Nc1c(C(=O)NCC2CCCO2)sc2nc3c(c(-c4ccco4)c12)CC/C3=C\c1ccco1 (stereo not given)	?	-25.5%	-3.7	25.9µM*	0.2%	-1.9%
CCOC(=O)c1c(-c2cccs2)csc1NC(C)=O	-22.4%	-5.3%	-6.0	?	-13.5%	-10.1%
O=C1CC[C@@H](CN(Cc2ccccc2)Cc2cn[nH]c2-c2cc3ccccc3o2)N1	25.9µM*	?	-8.5	16.4µM*	?	?
CCOc1ccc(CN2CCN(Cc3cccn3-c3ncccn3)CC2CCO)cc1 (stereo not given)	-16.1%	17.6%	-22.9	?	-7.1%	-0.2%
CN(Cc1ccccc1)c1nc2c(c(=O)n(C)c(=O)n2C)n1CCCc1ccccc1	23.1µM*	?	11.3	16.4µM*	-26.1%	-17.5%
Cc1sc2c(c1C)c(=O)n(-c1ccccc1)c(=O)n2CC(=O)c1ccc(Cl)cc1	?	·	·	16.4µM*	·	·
CC(=O)OCC1CCCC2=C(C)C(=O)CCC21COC(C)=O (stereo not given)	-7.5%	0.4%	3.7	7.8%	4.3%	5.6%
CC1CCCCC1NC(=O)CN1CCN(S(=O)(=O)c2ccc(Br)s2)CC1 (stereo not given)	?	-14.3%	-18.5	-28.9%	-11.2%	1.1%
SMILES	DT40 TDP1 CPT	ELG1 repair inh	IL1B secr inh	TDP1 cell noCPT	HT1080 IDH1KD tx	HT1080NT lethal
Cc1ccc(NC(=O)c2ncn(CCCNCC3CCCO3)n2)cc1C (stereo not given)	4.7%	·	28.8	-26.4%	-5.3%	-1.0%
O=C(CCS(=O)(=O)c1ccc(Br)s1)Nc1c(F)cccc1F	-17.0%	·	·	-23.4%	·	·
CCOc1ccc(N(CC(=O)Nc2ccc(C)c(F)c2)C2=NC3CS(=O)(=O)CC3S2)cc1 (stereo not given)	-19.1%	3.8%	-15.8	4.5%	?	24.5%
CC(C)[C@@H](C(=O)NC1CCCC1)N1C(=O)N2CCc3c([nH]c4ccccc34)[C@@]2(C)C1=O	?	?	1.7	?	2.1%	-1.7%
CCOc1ccc(-c2nc(CN(Cc3ccccc3)C[C@@H]3CCC(=O)N3)c(C)o2)cc1	?	-4.9%	-80.6*	20.6µM*	?	?
COc1ccc(NC(=O)c2csc(Cc3ccc(Cl)cc3)n2)cc1	6.4%	?	-4.4	-3.6%	-0.2%	2.1%
Cc1c(C(=O)N/N=C/C(C)C)[nH]c2c([N+](=O)[O-])cccc12	3.7%	-3.8%	79.7	23.1µM*	2.59µM*	?
Cc1ccc(C)c(CSC2=NN3CCCC(=O)N=C3S2)c1	?	-7.0%	15.7	16.4µM*	-8.2%	-4.4%
Cc1ccc(F)c(N=Cc2c(O)c3ccccc3oc2=O)c1	-0.7%	?	-11.3	-29.7%	-13.8%	-17.2%
Cn1cccc1/C=N\NC(=O)C1COc2ccc(C(C)(C)C)cc2O1 (stereo not given)	-2.3%	-19.0%	2.5	?	-1.7%	-12.7%
COc1ccc(-c2noc(CCC(=O)Nc3ccc4c(c3)OCCO4)n2)cc1	16.4µM*	-4.2%	-2.0	14.6µM*	-22.2%	-24.7%
CN(c1ccccc1)S(=O)(=O)c1cccc(NC(=O)C2CC(=O)N(Cc3ccccc3)C2)c1 (stereo not given)	16.4µM*	?	-22.3	20.6µM*	-0.8%	0.0%
CCOC(=O)N1CCN(S(=O)(=O)c2cc(Br)cc3c2N(C(C)=O)C(C)C3)CC1 (stereo not given)	-17.6%	-4.1%	35.2	-18.4%	2.1%	9.7%
Cc1c(C(=O)N2CCN(C/C=C/c3ccccc3)CC2)oc2c(F)cccc12	?	-13.7%	-4.2	?	3.8%	-0.5%
COc1ccc(C(=O)NCCc2c[nH]c3ccccc23)cc1OC	15.1%	-12.3%	-1.1	-28.5%	-4.5%	7.4%
CCOC(=O)c1sc(NC(=S)NC(=O)c2ccccc2)c(C(=O)OCC)c1C	?	-9.1%	13.8	?	5.7%	6.8%
CCN(CC)CCCC(C)Nc1cc(/C=C/c2ccccc2Cl)nc2cc(Cl)ccc12 (stereo not given)	0.631µM*	·	·	0.891µM*	·	·
COC(=O)[C@@]12C[C@@H](CC(=O)NCC3CCCCC3)C(=O)N(Cc3cccc4ccccc34)C1=CCC(C)(C)C2	20.6µM*	·	16.4	16.4µM*	23.6%	9.8%
COc1ccc2[nH]cc(CCNc3cc(-c4ccc(C(=O)N(C)C)cc4)ncn3)c2c1	?	·	·	-16.6%	·	·
